Data as given in PubChem BioAssay (Tox21).
Inconclusive results are not listed. Active and inactive are the calls of the source. Calls follow the shape of the dose curve; as a rule, active = well fitted curve in the direction sought with a large enough effect in the repeat runs; inconclusive = weak or mixed curves; inactive = no such curve, though single readings can be large; an effect the other way counts as inactive or inconclusive.

How the values were obtained:
[1] = A CellTox Green Cytotoxicity Assay to monitor cytotoxicity in HEK293 cells - 40 hour (AID 1224871); details: CellTox Green fluorescence; series mostly up to 76.8 µM; also: nearly all actives have a fitted effect of over 45% in size
Summary of the method: (§1)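 Each value comes from one timepoint of a single continuous run in which HEK293 cells with CellTox Green were exposed to compound for up to 40 h at 37 C, dye fluorescence rising with cell death.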

[2] = qHTS RealTime-Glo MT Cell Viability Assay in HEK293 cells - 16 hour (AID 1224872); details: RealTime-Glo luminescence; series mostly up to 76.8 µM; also: top concentration of the series differs between compounds; nearly all actives have a fitted effect of over 50% in size
Summary of the method: (§2)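 HEK293 cells seeded with NanoLuc/prosubstrate reagent, rested 5 h at 37 C, then dosed and kept at 37 C up to 40 h. Nonlytic real-time luminescence from viable cells read at 0, 8, 16, 24, 32 and 40 h.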

[3] = qHTS RealTime-Glo MT Cell Viability Assay in HepG2 cells - 8 hour (AID 1224873); details: RealTime-Glo luminescence; series mostly up to 76.8 µM; also: nearly all actives have a fitted effect of over 55% in size
Summary of the method: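 HepG2 cells mixed with RealTime-Glo MT reagents (NanoLuc plus cell-permeant prosubstrate) were seeded at 600 cells/well, incubated 5 h at 37 C/5% CO2, then pinned with compounds in DMSO; nonlytic luminescence tracked viability during 40 h treatment.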

[4] = A CellTox Green Cytotoxicity Assay to monitor cytotoxicity in HEK293 cells - 24 hour (AID 1224875); details: CellTox Green fluorescence; series mostly up to 76.8 µM; also: nearly all actives have a fitted effect of over 45% in size
Summary of the method: as §1

[5] = A CellTox Green Cytotoxicity Assay to monitor cytotoxicity in HepG2 cells - 16 hour (AID 1224876); details: CellTox Green fluorescence; series mostly up to 76.8 µM; also: nearly all actives have a fitted effect of over 45% in size
Summary of the method: (§3)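 Continuous culture of HepG2 cells with a membrane-impermeant DNA dye; rising fluorescence marks dead cells. Compound exposure lasted up to 40 h at 37 C, with reads every 8 h from 0 h.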

[6] = qHTS RealTime-Glo MT Cell Viability Assay in HepG2 cells - 32 hour (AID 1224877); details: RealTime-Glo luminescence; series mostly up to 76.8 µM; also: nearly all actives have a fitted effect of over 55% in size
Summary of the method: (§4)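 HepG2 cells (600/well) were dispensed with RealTime-Glo reagents, incubated 5 h at 37 °C, then treated with compounds in DMSO for up to 40 h. Nonlytic NanoLuc luminescence reflecting viable cells was read at each stated time point.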

[7] = A CellTox Green Cytotoxicity Assay to monitor cytotoxicity in HepG2 cells - 24 hour (AID 1224878); details: CellTox Green fluorescence; series mostly up to 76.8 µM; also: nearly all actives have a fitted effect of over 45% in size
Summary of the method: as §3

[8] = A CellTox Green Cytotoxicity Assay to monitor cytotoxicity in HepG2 cells - 40 hour (AID 1224879); details: CellTox Green fluorescence; series mostly up to 76.8 µM; also: nearly all actives have a fitted effect of over 40% in size
Summary of the method: as §3

[9] = qHTS RealTime-Glo MT Cell Viability Assay in HEK293 cells - 0 hour (AID 1224880); details: RealTime-Glo luminescence; series mostly up to 76.8 µM
Summary of the method: (§5)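 qHTS format; HEK293 cells with NanoLuc/prosubstrate reagent, 37 C/5% CO2 for 5 h pre-dosing; compounds 23 nL in DMSO; luminescence at each time point reflects viable cells.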

[10] = A CellTox Green Cytotoxicity Assay to monitor cytotoxicity in HEK293 cells - 32 hour (AID 1224881); details: CellTox Green fluorescence; series mostly up to 76.8 µM; also: nearly all actives have a fitted effect of over 40% in size
Summary of the method: as §1

[11] = A CellTox Green Cytotoxicity Assay to monitor cytotoxicity in HepG2 cells - 0 hour (AID 1224882); details: CellTox Green fluorescence; series mostly up to 76.8 µM; also: nearly all actives have a fitted effect of over 35% in size
Summary of the method: as §3

[12] = A CellTox Green Cytotoxicity Assay to monitor cytotoxicity in HepG2 cells - 32 hour (AID 1224883); details: CellTox Green fluorescence; series mostly up to 76.8 µM; also: nearly all actives have a fitted effect of over 50% in size
Summary of the method: as §3

[13] = A CellTox Green Cytotoxicity Assay to monitor cytotoxicity in HEK293 cells - 8 hour (AID 1224884); details: CellTox Green fluorescence; series mostly up to 76.8 µM; also: nearly all actives have a fitted effect of over 35% in size
Summary of the method: as §1

[14] = qHTS RealTime-Glo MT Cell Viability Assay in HepG2 cells - 16 hour (AID 1224885); details: RealTime-Glo luminescence; series mostly up to 76.8 µM; also: nearly all actives have a fitted effect of over 50% in size
Summary of the method: as §4

[15] = qHTS RealTime-Glo MT Cell Viability Assay in HEK293 cells - 24 hour (AID 1224886); details: RealTime-Glo luminescence; series mostly up to 76.8 µM; also: top concentration of the series differs between compounds; nearly all actives have a fitted effect of over 50% in size
Summary of the method: as §2

[16] = A CellTox Green Cytotoxicity Assay to monitor cytotoxicity in HEK293 cells - 16 hour (AID 1224888); details: CellTox Green fluorescence; series mostly up to 76.8 µM; also: nearly all actives have a fitted effect of over 35% in size
Summary of the method: as §1

[17] = qHTS RealTime-Glo MT Cell Viability Assay in HepG2 cells - 0 hour (AID 1224889); details: RealTime-Glo luminescence; series mostly up to 76.8 µM; also: nearly all actives have a fitted effect of over 50% in size
Summary of the method: as §4

[18] = A CellTox Green Cytotoxicity Assay to monitor cytotoxicity in HepG2 cells - 8 hour (AID 1224890); details: CellTox Green fluorescence; series mostly up to 76.8 µM; also: nearly all actives have a fitted effect of over 45% in size
Summary of the method: as §3

[19] = qHTS RealTime-Glo MT Cell Viability Assay in HEK293 cells - 8 hour (AID 1224887); details: RealTime-Glo luminescence; series mostly up to 76.8 µM
Summary of the method: as §5

Measured: Potency

CCCCOC(=O)CC(CC(=O)OCCCC)(OC(C)=O)C(=O)OCCCC
inactive: [1] | [2] | [3] | [4] | [5] | [6] | [7] | [8] | [9] | [10] | [11] | [12] | [13] | [14] | [15] | [16] | [17] | [18]

Cc1ccccc1C(OCCN(C)C)c1ccccc1 (stereo not drawn)
inactive: [1] | [2] | [3] | [4] | [5] | [6] | [7] | [8] | [9] | [10] | [11] | [12] | [13] | [14] | [15] | [17] | [18]

Cn1cc[nH]c1=S
inactive: [1] | [2] | [3] | [4] | [5] | [6] | [7] | [8] | [9] | [10] | [11] | [12] | [13] | [14] | [15] | [19] | [16] | [17] | [18]

CNC[C@H](O)c1cccc(O)c1
inactive: [1] | [2] | [3] | [4] | [5] | [6] | [7] | [8] | [9] | [10] | [11] | [12] | [13] | [14] | [15] | [19] | [16] | [17] | [18]

CC(=O)OCC(COC(C)=O)OC(C)=O
inactive: [1] | [2] | [3] | [4] | [5] | [6] | [7] | [8] | [9] | [10] | [11] | [12] | [13] | [14] | [15] | [19] | [16] | [17] | [18]

O=C(O)CCCCCCCC(=O)O
inactive: [1] | [2] | [3] | [4] | [5] | [6] | [7] | [8] | [9] | [10] | [11] | [12] | [13] | [14] | [15] | [16] | [17] | [18]

OC(Cn1cncn1)(Cn1cncn1)c1ccc(F)cc1F
inactive: [1] | [2] | [3] | [4] | [5] | [6] | [7] | [8] | [9] | [10] | [11] | [12] | [13] | [14] | [15] | [17] | [18]

CCOc1ccc(NC(=O)CC(C)O)cc1 (stereo not drawn)
inactive: [1] | [2] | [3] | [4] | [5] | [6] | [7] | [8] | [9] | [10] | [11] | [12] | [13] | [14] | [15] | [16] | [17] | [18]

O=c1ccc2ccccc2o1
inactive: [1] | [2] | [3] | [4] | [5] | [6] | [7] | [8] | [9] | [10] | [11] | [12] | [13] | [14] | [15] | [19] | [16] | [17] | [18]

NNC(=O)c1ccncc1
inactive: [1] | [2] | [3] | [4] | [5] | [6] | [7] | [8] | [9] | [10] | [11] | [12] | [13] | [14] | [15] | [17] | [18]

CC(C)(Oc1ccc(C2CC2(Cl)Cl)cc1)C(=O)O (stereo not drawn)
inactive: [1] | [2] | [3] | [4] | [5] | [6] | [7] | [8] | [9] | [10] | [11] | [12] | [13] | [14] | [15] | [17] | [18]
